Shiga inhibitor: inhibitors of Shiga toxin in Vero cells; Vero cells, Shiga toxin protein synthesis inhibition reporter; inhibition, % at 38.7 µM; 9.2% of 290,000 active; AID 2315; in the data active = inhibition mostly above about 28%, no sharp cut-off; inactive = mostly below about 43%; also: 0% is about no effect
LmPK inh: blocks Leishmania mexicana pyruvate kinase activity; Q27686; purified LmPK, Kinase-Glo ATP luminescence, 1 h; Potency, µM (highest dose often 57.5 µM), inactives show at the top dose activity change, negative = inhibition, hits mostly inhibitors; 0.37% of 290,000 active; AID 1721; also: potency is read from the fitted curve at half-maximal effect; % is scaled to controls: 0 for no effect and ±100 for the full control effect
Target sequence (Q27686 whole entry, looked up): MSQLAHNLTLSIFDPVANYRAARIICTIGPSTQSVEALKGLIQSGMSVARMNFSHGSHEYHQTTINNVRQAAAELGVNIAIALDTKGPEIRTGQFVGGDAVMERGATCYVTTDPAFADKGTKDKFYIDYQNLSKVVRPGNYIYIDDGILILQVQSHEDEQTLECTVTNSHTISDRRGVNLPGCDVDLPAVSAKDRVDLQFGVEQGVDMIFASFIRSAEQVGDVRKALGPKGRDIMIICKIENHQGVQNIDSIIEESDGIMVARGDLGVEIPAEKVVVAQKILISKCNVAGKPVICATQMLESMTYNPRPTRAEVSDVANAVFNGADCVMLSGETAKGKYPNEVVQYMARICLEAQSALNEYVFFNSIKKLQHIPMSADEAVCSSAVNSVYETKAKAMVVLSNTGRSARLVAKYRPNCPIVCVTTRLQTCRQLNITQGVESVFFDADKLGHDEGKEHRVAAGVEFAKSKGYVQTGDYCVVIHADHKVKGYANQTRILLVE
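Pyruvate kinase activity monitored as ATP production (luciferase luminescence). Conditions: 0.1 nM enzyme, 0.5 mM PEP, 0.1 mM ADP, 1 h, RT; normalized against uninhibited and no-enzyme wells.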
Cycloheximide cs: affects cycloheximide protein synthesis inhibition readout, counter-screen; 12% of 300,000 active; cell reporter, cycloheximide protein synthesis inhibition counterscreen; max response, %; in the data active = max response mostly above about 13%, no sharp cut-off; inactive = mostly below about 14%; also: read at 38.3 µM for the half of the compounds with a filed dose; 0% is about no effect
Pf growth 48h: inhibits P. falciparum growth in the first generation, 48 h; P. falciparum luciferase growth in erythrocytes, 48 h; Potency, µM (highest dose often 28.7 µM), for inactives: top-dose activity change, negative = inhibition, usual class: inhibitors; 5.9% of 310,000 active; also: potency is read from the fitted curve at half-maximal effect; % is scaled to controls: 0 for no effect and ±100 for the full control effect
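Luciferase-expressing parasites in RBCs, 2% Hct / 0.1% parasitemia final; RPMI 1640 + 0.5% Albumax; 37 C, 5% CO2, one generation; luminescence read-out, lower signal = inhibition.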
Pf growth 96h: inhibits malaria parasite growth, 96 h. 6.9% of 320,000 active. Potency, µM (highest dose often 28.7 µM), for the others: top-dose activity change, negative = inhibition, most hits filed as inhibitors. P. falciparum luciferase reporter growth, 96 h; also: potency is read from the fitted curve at half-maximal effect; % is scaled to controls: 0 for no effect and ±100 for the full control effect
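Two-generation exposure (96 h) targets delayed-death phenotype. Reporter parasites carrying integrated firefly luciferase, in red cells at 2% hematocrit and 0.05% parasitemia final, kept at 37 C, 5% CO2; luminescence loss indicates inhibition.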
* = called active by the depositor; i = inactive; ? = inconclusive; · = no result given; ! = not confirmed by another sample; [ ] = dose if it differs, or a comment. In the library only some 22% were active in any assay of this set; here they are far more common. Unless noted, calls follow the shape of the dose curve; as a rule, active = well fitted inhibition curve with a large enough effect; inconclusive = small, poorly fitted or top-dose-only effect, or another doubt; inactive = no such curve, though single readings can be large or run the other way.

SMILES	Shiga inhibitor	LmPK inh	Cycloheximide cs	Pf growth 48h	Pf growth 96h
O=C(COc1ccc(F)cc1)Nc1nccs1	51*	?	33*	122%	109%
COc1ccccc1CNC(=O)CS(=O)Cc1nc(-c2ccccc2C)oc1C (configuration not stated)	-6	14%	-4	·	5.2µM*
O=C(Nc1ccc(F)cc1)c1ccc(CN2CCc3ccccc3C2)cc1	7	-4%	-2	-30%	?
O=C(Nc1sc2c(c1C(=O)O)CCCC2)c1ccc(F)cc1	49*	-2%	33*	40%	?
CCOC(=O)c1cc(NC(=O)Cc2ccc(S(=O)(=O)N3CCOCC3)s2)cc(C(=O)OCC)c1	·	·	·	10µM*	5.2µM*
COc1ccc(/C=C(\C#N)C(=O)OCC(=O)NC2CC2)cc1	-15	-1%	5	?	-6%
Cc1cc(Br)ccc1NC(=O)C1CCN(S(=O)(=O)c2cnc[nH]2)CC1	-1	0%	0	-14%	90%
Cc1cc(C(=O)OCC(=O)NC(=O)c2cccn2C)c2ccccc2n1	0	1%	-2	12%	2%
CC(=Nc1ccc(Br)cc1)c1sc2ccccc2c1O	111*	-17%	60*	157%	124%
Nc1nc(SCC(=O)Nc2ccc(Cl)cc2)[nH]c(=O)c1-c1ccccc1	-15	15%	-3	6%	-10%
O=C(Nc1cccnc1)c1cc(-c2ccc3c(c2)OCO3)on1	89*	?	30*	20%	163%
COc1ccc(NC(=S)N(CCN(C)C)C(C)c2ccco2)cc1Cl (configuration not stated)	-5	-2%	-2	-13%	10µM*
CCN(CC)S(=O)(=O)c1ccc(C(=O)N2CCc3ccccc32)cc1	-16	5%	6	-29%	?
CCN(CC)S(=O)(=O)c1ccc(N2CCCCC2)c(NC(=O)c2ccncc2)c1	35*	4%	12	?	?
COc1ccccc1NC(=O)NCC(=O)Nc1ccc(F)c(F)c1	15	0%	9	-6%	13%[5.75 µM]
CC1CCC2(CC1)NC(=O)N(Cc1cccc(C(F)(F)F)c1)C2=O (configuration not stated)	8	3%	8	6%	0%
O=C(/C=C/c1ccccc1)NC1CC2CCC1C2 (configuration not stated)	106*	-2%	45*	-2%	-13%
CC(C)c1ccc(NC(=O)c2cccnc2)cc1	74	-6%	23*	125%	7.4µM*
COc1cc(C(=O)OCC(=O)N2CCCCC2C)ccc1OCc1c(C)noc1C (configuration not stated)	42	1%	9	9.3µM*	?
N#Cc1cccc(NC(=O)CNc2cc(S(=O)(=O)N3CCOCC3)ccc2N2CCCC2)c1	·	·	·	-9%	?
CSc1cccc(NC(=O)c2ccc(CN3CCc4ccccc4C3)cc2)c1	22	3%	13	4.1µM*	3%
Cc1ccc2c(c1)C1(C=CC(=O)C=C1)CC(=O)N2C	-5	·	16	·	·
O=C(CSc1nc2ccccc2[nH]1)NCc1ccc(F)cc1	29	3%	6	?	1%
Cc1ccccc1C(=O)Nc1ccc(N2CCCC2)cc1	57*	?	35*	29%	-24%
Cc1ccc(S(=O)(=O)NC(=O)Nc2cc(C)on2)cc1	-6	-2%	1	10%	0%
SMILES	Shiga inhibitor	LmPK inh	Cycloheximide cs	Pf growth 48h	Pf growth 96h
CCOC(CNc1ncnc2c1cnn2C)OCC	-10	1%	-3	23%	48%
COc1cccc(C2=NNC(=NCc3ccccc3)SC2)c1	47*	1%	41*	?	0%
O=C(CN1C(=O)NC2(CCCC2)C1=O)NCCN1C(=O)S/C(=C\c2ccccc2F)C1=O	·	·	·	?	4.7µM*
CCCCCCCCCCCCCCCC(=O)OC(C)C	·	·	·	-4%	-12%
CCCCSc1nnc(CCNC(=O)OC(C)(C)C)o1	14	1%	8	19%	7%
COc1cccc(-n2nc(-c3ccnn3-c3ccccc3)c(=O)n(C)c2=O)c1	-16	-2%	3	·	12µM*

Screening data (PubChem)
